From article PMC4336329 (PLoS ONE, 2015)
Out of some 310,000 compounds screened, about 2,200 (0.71%) showed an effect of 50% or more. The effect is printed as a negative number. The entries come from a sample that favours strong results as a whole.

Biological target: human ether-à-go-go-related gene (hERG) potassium channel (human, UniProt Q12809)
Assay: primary screen, population patch clamp on CHO cells stably expressing hERG; higher = less effect of the substance

Chain of human ether-à-go-go-related gene (hERG) potassium channel (Q12809 whole entry, looked up): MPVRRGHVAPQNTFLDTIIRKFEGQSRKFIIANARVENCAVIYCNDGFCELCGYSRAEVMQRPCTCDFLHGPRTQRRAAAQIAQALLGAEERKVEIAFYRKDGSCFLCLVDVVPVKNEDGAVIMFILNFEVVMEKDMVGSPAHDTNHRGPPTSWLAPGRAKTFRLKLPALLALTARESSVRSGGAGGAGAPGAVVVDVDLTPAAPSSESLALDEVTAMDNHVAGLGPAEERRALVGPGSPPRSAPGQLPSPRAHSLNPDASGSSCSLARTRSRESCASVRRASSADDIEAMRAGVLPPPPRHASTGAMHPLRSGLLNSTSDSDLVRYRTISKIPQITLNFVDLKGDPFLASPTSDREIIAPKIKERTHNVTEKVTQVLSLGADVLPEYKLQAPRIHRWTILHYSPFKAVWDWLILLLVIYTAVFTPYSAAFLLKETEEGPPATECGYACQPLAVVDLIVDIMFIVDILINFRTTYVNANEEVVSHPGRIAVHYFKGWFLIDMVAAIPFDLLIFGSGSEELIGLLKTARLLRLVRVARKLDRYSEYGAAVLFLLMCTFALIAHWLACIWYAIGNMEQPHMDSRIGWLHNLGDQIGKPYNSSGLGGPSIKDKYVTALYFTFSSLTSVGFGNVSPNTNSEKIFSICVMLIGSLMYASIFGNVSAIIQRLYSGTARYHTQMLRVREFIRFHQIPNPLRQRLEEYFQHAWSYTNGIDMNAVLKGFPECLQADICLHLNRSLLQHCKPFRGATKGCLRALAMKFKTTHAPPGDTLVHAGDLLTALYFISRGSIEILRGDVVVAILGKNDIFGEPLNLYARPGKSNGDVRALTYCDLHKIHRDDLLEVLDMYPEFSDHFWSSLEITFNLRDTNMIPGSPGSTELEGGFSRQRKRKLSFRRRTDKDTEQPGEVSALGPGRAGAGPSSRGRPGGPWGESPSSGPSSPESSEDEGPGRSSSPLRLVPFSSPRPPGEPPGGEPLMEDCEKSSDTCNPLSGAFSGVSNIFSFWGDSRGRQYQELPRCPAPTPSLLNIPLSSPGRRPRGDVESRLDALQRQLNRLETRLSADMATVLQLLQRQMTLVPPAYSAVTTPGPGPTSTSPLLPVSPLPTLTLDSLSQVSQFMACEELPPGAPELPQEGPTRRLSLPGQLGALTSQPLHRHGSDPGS

| SMILES | hERG current change (%, negative = inhibition) at 1uM [%] |
| --- | --- |
| O=C(NCc1ccccc1)c1onc(CSc2ccc(F)cc2)c1C(=O)NCc1ccccc1 | 5.63 |
| CCOC(=O)COc1ccc(N)cc1CC(NC(C)=O)(C(=O)OCC)C(=O)OCC | -69.6 |
| Cc1sc2nc(C(C)C)nc(SCC(=O)N3CCN(C(=O)c4ccco4)CC3)c2c1C | -41.5 |
| Cc1cc(C(=O)NC2CCCCCCC2)ccc1[N+](=O)[O-] | 13.3 |
| O=C(Cc1ccc(Cl)cc1)N1CCc2ccccc2C1 | 21.7 |
| COc1ccc2c(c1OC)CN(C)CCc1cc3c(cc1C(O)C2)OCO3 (stereo not shown) | -0.22 |
| Cn1cc(/C=N/NC(=O)c2ccc(C#N)cc2F)c2ccccc21 | 12.6 |
| COc1ccc(N=C2SCCCN2C)cc1.I | 15.8 |
| CCCn1c2ccccc2c2cnn(CC(=O)NCCN(CC)CC)c(=O)c21 | -67 |
| Cc1cc(=O)[nH]c2ccc(S(=O)(=O)NC3CCCCC3)cc12 | 7.42 |
| Cc1ccccc1C(=O)c1cccn1CC(=O)NCCCN1CCCCC1 | 0.894 |
| CC(=O)NCCC(=O)N(C)CC1CCN(CCc2cccc(C(F)(F)F)c2)CC1 | 12.5 |
| CCC(=O)c1ccccc1OCCN1CCN(Cc2ccccc2)CC1.O=C(O)C(=O)O | -21.9 |
| O=[N+]([O-])c1ccc(N2CCN(Cc3ccc4c(c3)OCO4)CC2)nc1 | -29.2 |
| COc1ccc(/C=C(\NC(=O)c2ccc(Cl)cc2)C(=O)NCCCn2ccnc2)cc1OC | 9.45 |
| O=C(c1ccc(F)cc1)C1CCN(C(=O)NCc2ccccc2)CC1 | -5.59 |
| CCn1cc(C2=NC(CCSC)CO2)c2ccccc21 (stereo not shown) | 12 |
| COc1ccc(/C=C2/C(=O)NC(=O)N(c3ccc(C)c(C)c3)C2=O)cc1CN1C(=O)c2ccccc2C1=O | -3.04 |
| O=C(O)C(=O)O.c1ccc(-c2ccccc2OCCOCCN2CCCCC2)cc1 | -18.9 |
| Cc1ccc(NC(=O)CSc2nnc(-c3ccoc3C)n2CCCN(C)C)cc1Cl | -70.2 |
| Cl.ClCCN1CCN(c2ccnc3cc(Cl)ccc23)CC1 | 7.03 |
| COc1ccccc1C(=O)Nc1ccnn1C1CCN(Cc2ccn[nH]2)CC1 | 1.62 |
| O=C(N/C(=C\c1ccc([N+](=O)[O-])cc1)C(=O)N1CCOCC1)c1cccc(Br)c1 | -79 |
| CCOc1ccc(C(=O)N2CCN(c3ccccc3)CC2)cc1OCC | 1.55 |
| O=C(COC(=O)Cc1ccsc1)Nc1cccc(Cl)c1 | 0.601 |

| SMILES | hERG current change (%, negative = inhibition) at 1uM [%] |
| --- | --- |
| CCOC(=O)Cc1csc(NC(=O)/C=C\c2ccccc2Cl)n1 | 7.16 |
| CN(C)CCCOC(=O)c1ccc(Br)cc1 | -6.15 |
| Cc1ccc2nc(N(CCN(C)C)C(=O)C3=COCCO3)sc2c1.Cl | -5.32 |
| CC1(c2nnc(-c3cccc(Cl)c3)o2)CC(c2ccccc2F)=NO1 (stereo not shown) | 8.2 |
| O=C1NC2CCc3nc4ccccc4c(=O)n3C2=Nc2ccccc21 (stereo not shown) | -6.24 |
| COc1ccccc1/C=C/CN1CCCC(CCC(=O)NCc2ccc(F)c(F)c2)C1 (stereo not shown) | -26.2 |
| O=C(CN1CCN(C(=O)c2ccccc2)CC1)Nc1ccc(Br)cn1 | -72.1 |
| COC(=O)C(Cc1ccc(OC(=O)c2ccc(C(F)(F)F)cc2)cc1)N1Cc2ccccc2C1=O (stereo not shown) | 13.8 |
| Cl.Fc1ccc(C(OCCN2CCN(CCCc3ccccc3)CC2)c2ccc(F)cc2)cc1 | -71.3 |
| O=C(CC1CC2CCC1C2)NCCc1ccc(Cl)cc1 (stereo not shown) | -0.305 |
| CSc1ccccc1NS(=O)(=O)c1cccc2nonc12 | 7.17 |
| COc1ccc(C(Nc2cc(C)ccn2)c2ccc3ccc(C)nc3c2O)cc1 (stereo not shown) | 4.46 |
| O=C(C1CCN(CC2CC=CCC2)CC1)N(CCc1ccccc1)Cc1ccccc1 (stereo not shown) | -47 |
| Cn1ccnc1SCC(=O)Nc1cc(C(F)(F)F)ccc1N1CCOCC1 | -0.591 |
| COc1ccc(N2CCN(CC(O)COc3ccc([N+](=O)[O-])cc3)CC2)cc1.Cl (stereo not shown) | -45.5 |
| C#CCOCCOCCOCCNc1nc(N2CCN(C(=O)[C@H](CCC(=O)O)n3cc(C(N)Cc4ccc(O)cc4)nn3)CC2)nc(N2CCN(C(=O)[C@H](CCC(=O)O)n3cc(C(N)Cc4ccc(O)cc4)nn3)CC2)n1.Cl (stereo partly shown) | 12.3 |
| COc1ccc2c(c1)c(C(=O)O)c(C)n2CC(C)C | -2.31 |
| Cc1cc(N2CCN(C)CC2)n2cc(-c3ccc(F)cc3)nc2n1 | -89.8 |
| Cc1ccc(N(CC(O)CN2CCCC2)S(=O)(=O)c2ccccc2)cc1 (stereo not shown) | -47.4 |
| COc1ccc(-n2c(Cc3cccn3C)nnc2SCC(=O)Nc2ccccc2OC)cc1 | -4.23 |
| COc1cc(CN2CCC(CO)(Cc3cccc(C(F)(F)F)c3)CC2)ccc1F | -15.9 |
| N/C(=N\OC(=O)CCC1CCCCC1)c1cccc([N+](=O)[O-])c1 | 3.64 |
| O=C(O)C(=O)O.c1ccc(COc2ccc(OCCCCN3CCCC3)cc2)cc1 | -28.2 |
| O=C(N/N=C/c1cn(-c2ccccc2)nc1-c1cccnc1)c1cccnc1 | -26.3 |
| Cc1oc(-c2cccc(F)c2)nc1CN1CCCCC1CCn1cccn1 (stereo not shown) | -40.1 |

| SMILES | hERG current change (%, negative = inhibition) at 1uM [%] |
| --- | --- |
| COc1cc(OC)cc(C(=O)NC(=S)Nc2nnn(C)n2)c1 | 13 |
| COc1ccc(C[C@@H]2CN3C(=NC[C@@H]3C)N2C[C@H](C)NC(=O)c2ccc(C)c(Br)c2)cc1 | -56.4 |
| O=c1[nH]c(=O)n(Cc2ccco2)c2c1C(C(F)(F)F)(C(F)(F)F)N=C(Cc1ccccc1)N2 | 6.17 |
| O=C(NCCc1ccc(F)cc1)c1cc([N+](=O)[O-])ccc1N1CCOCC1 | -98.2 |
| Cc1cccn2c(=O)c3cc(C(=O)NCc4ccco4)c(=N)n(C4CCCCC4)c3nc12 | -84.8 |
| Cc1[nH]nc2c1C(C(C)c1ccccc1)C(C#N)=C(N)O2 (stereo not shown) | 7.79 |
| CO/N=C/c1ccc(N2CCN(C(=O)c3ccc(F)cc3)CC2)c([N+](=O)[O-])c1 | -78.1 |
| O=C(c1ccc(F)cc1)C1CCN(Cc2cn[nH]c2-c2ccccc2)CC1 | -84.2 |
| Cc1nc(Nc2ccccc2)[nH]c(=O)c1CCC(C)C | 1.92 |
| Cc1ccc(Cn2c(N3CCCCCC3)nc3c2c(=O)[nH]c(=O)n3C)cc1 | 2.45 |
| CCN1CCc2c(sc3c2c(NCc2ccco2)nc2nnnn23)C1 | -69.3 |
| COC(=O)c1c(NC(=O)CN2CCN(Cc3ccc4c(c3)OCO4)CC2)sc(C)c1C.O=C(O)C(=O)O | 5.45 |
| N#Cc1ccc(C2=CC(=O)C[C@H](c3ccc(F)cc3)C2)cc1 | -61.4 |
| O=C(c1ccccc1)c1c[nH]c(C(=O)C(Cl)(Cl)Cl)c1 | 16 |
| C=CCNC(=O)CSc1ccc(Cl)cc1 | 13.7 |
| O=C(NCCCN1CCc2ccccc2C1)Nc1ccc(Cl)cc1 | -44.5 |
| Cc1cc(N)n(-c2cc(C)c3ccccc3n2)n1 | 9.59 |
| Cc1ccc(N2NC(=O)/C(=C\c3cc4c(cc3[N+](=O)[O-])OCO4)C2=O)cc1C | 0.881 |
| N#Cc1nc(COc2ccc(Cl)cc2)oc1N1CCCC1 | -2.53 |
| COc1ccc(C(=O)N2CCC(C(=O)Nc3ccc4c(c3)OCCO4)CC2)cc1 | -13.1 |
| O=[N+]([O-])c1cc([N+](=O)[O-])c(Oc2cc(Cl)cc(Cl)c2)cc1NN1CCCCC1 | 11.6 |
| COc1ccc(C(=O)CN2CCN(S(=O)(=O)c3cccc([N+](=O)[O-])c3)CC2)cc1 | -64.3 |
| Cc1ccc2oc(C(=O)N3CCN(C)C[C@@H]3C(C)C)c(C)c2c1 | 9.07 |
| O=C(Cn1cnc(S(=O)(=O)N2CCCCC2)c1)Nc1ccc(OC(F)(F)F)cc1 | 11.7 |
| Cc1cc(C)cc(-n2ncc3c2CCCC3NC(=O)c2csnn2)c1 (stereo not shown) | -84 |

| SMILES | hERG current change (%, negative = inhibition) at 1uM [%] |
| --- | --- |
| O=S(=O)(NCC(c1ccc2c(c1)OCO2)N1CCOCC1)c1ccc(Br)cc1 (stereo not shown) | 12.6 |
| O=S(=O)(NC1CCC(NS(=O)(=O)c2c(F)cccc2F)CC1)c1ccc2c(c1)OCCO2 (stereo not shown) | 10.7 |
| CCn1cc(C(=O)NCCCN2CCC(C)CC2)c(=O)c2cc(S(=O)(=O)N(C)C3CCCCC3)ccc21 | -74 |
| COc1cc2ncc(C(=O)c3ccccc3)c(N3CCN(Cc4ccccc4)CC3)c2cc1OC | 8.52 |
| O=C(c1ccc(-n2cccc2)cc1)N1CCN(Cc2ccccc2)CC1 | -59.9 |
| CN(CC(=O)Nc1ccc(F)cc1)C(=O)Cn1nnc(-c2ccccc2)n1 | 7.23 |
| O=Cc1c(NCc2ccccc2)c2ccccc2[nH]c1=O | 12.6 |
| O=C(NCCO)/C(=C\c1ccc(Br)cc1)NC(=O)c1cccs1 | 6.96 |
| CC(=O)Cc1ccccc1OCC(=O)O | 18.9 |
| C=CCN(CC(O)c1cccc([N+](=O)[O-])c1)C(C)CCc1ccccc1.Cl (stereo not shown) | -9.83 |
| CCOC(=O)c1cnc2c(C)cccc2c1NCCc1ccc(OC)c(OC)c1 | -4.73 |
| CCOc1cc(NC(=O)c2ccccn2)c(OCC)cc1NC(=O)c1ccc(OC)cc1 | 3.95 |
| COCCNC(=S)N/N=C/c1ccc([N+](=O)[O-])cc1 | 12 |
| COc1ccc(C)cc1NC(=O)COC(=O)C1CCN(C(=O)c2ccc(Cl)cc2)CC1 | -57.7 |
| O=c1nc2ccccc2c2n1CC(CN1CCN(c3ccccc3F)CC1)N2 (stereo not shown) | -20.7 |
| Cc1cccc(N2CCN(Cc3nc(-c4cccc(Cl)c4)oc3C)CC2)n1 | -7.13 |
| O=C(Nc1cc(SCC(O)CO)cc([N+](=O)[O-])c1)c1ccc(-n2cnnn2)cc1 (stereo not shown) | 17.4 |
| CC1CC(C)CN(CCCNC(=O)C2CCN(c3ncnc4c3sc3cccc(F)c34)CC2)C1 (stereo not shown) | -14.9 |
| CCOCCCNS(=O)(=O)c1ccc(NC(=O)C2CC(=O)N(c3ccc(C)cc3)C2)cc1 (stereo not shown) | 11.4 |
| O=C(CCCNC(=O)/C(=C/c1ccc(Br)cc1)NC(=O)c1ccccc1)OCc1ccccc1 | -2.58 |
| CCN(CC)c1ccc(NC(=O)C2CCC(CNc3c(N4CCCC4)c(=O)c3=O)CC2)c(C)c1 (stereo not shown) | 13.6 |
| COc1ccc(C(=O)NC2CC2)cc1OC1CCN(Cc2ccc(SC)cc2)CC1 | -96.9 |
